# Shown is part of a subset that was picked to be rich in hits.
# NTMT1 inhibitor: NTMT1 methyltransferase inhibition; Q9BV86; NTMT1 MTase-Glo SAH luminescence, purified enzyme; Potency, µM (doses to about 114 µM), for inactives: top-dose activity change, negative = inhibition, usual class: inhibitors; actives 2.5% (n = 59,000); AID 1645870;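 note: potency is the fitted concentration of half-maximal effect; plate controls were DMSO vehicle for no effect and no enzyme for full effect; nearly all actives have a fitted effect of over 65% in size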
# Target sequence (Q9BV86 whole entry, looked up): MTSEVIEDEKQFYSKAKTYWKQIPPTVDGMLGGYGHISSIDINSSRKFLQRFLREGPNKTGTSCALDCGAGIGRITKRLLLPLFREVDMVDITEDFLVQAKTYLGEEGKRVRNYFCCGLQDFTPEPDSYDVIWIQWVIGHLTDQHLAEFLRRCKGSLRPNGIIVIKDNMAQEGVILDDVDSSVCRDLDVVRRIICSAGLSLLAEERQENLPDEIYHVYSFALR
# DYRK1A inh-1: inhibitors of human DYRK1A kinase. shares compounds with NTMT1 inhibitor. recombinant DYRK1A, Kinase-Glo ATP depletion luminescence. Potency, µM (highest dose often 76.9 µM), inactives show at the highest dose activity change, negative = inhibition, usual class: inhibitors. actives 80% (n = 100). AID 2705
# CLK4 inh-1: inhibits human CLK4 kinase in Kinase-Glo confirmation | shares compounds with NTMT1 inhibitor | recombinant Clk4, Kinase-Glo ATP luminescence, 4.5 h | Potency, µM (doses to about 76.9 µM), without a hit: at the top dose activity, negative = inhibition, usual class: inhibitors | actives 90% (n = 90) | AID 493204
# CLK4 inh-2: inhibitors of human CLK4 kinase, SAR round 2; Potency, µM, usual class: inhibitors; shares compounds with NTMT1 inhibitor; Reaction Biology kinase assay, 10 uM ATP; actives 100% (n = 65); calls by dose curve
# DYRK1A inh-2: inhibitors of human DYRK1A kinase; shares compounds with NTMT1 inhibitor; Reaction Biology kinase assay, 10 uM ATP; Potency, µM, hits mostly inhibitors; actives 90% (n = 65); AID 504424;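 active = compounds that showed inhibition of Dyrk1a and received a fitted potency; inactive = compounds that showed no inhibition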
# CLK2 RBC: inhibitors of human CLK2 kinase | actives 90% (n = 65) | Reaction Biology kinase assay, 10 uM ATP | shares compounds with NTMT1 inhibitor | Potency, µM, usual class: inhibitors;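 active = compound that inhibits Clk2 kinase in the dose series, with an IC50 potency reported; inactive = no inhibition seen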
# CLK3 RBC: inhibitors of human CLK3 kinase | recombinant CLK3 kinase assay, 10 uM ATP | actives 40% (n = 65) | Potency, µM, actives largely listed as inhibitors | shares compounds with NTMT1 inhibitor;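 active = compounds that inhibited Clk3 enough in the ten-dose series to give a half-maximal potency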
# DYRK1B inh: blocks human DYRK1B kinase activity. shares compounds with NTMT1 inhibitor. Recombinant Dyrk1b kinase assay, 10 uM ATP. Potency, µM, most hits filed as inhibitors. actives 80% (n = 65);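 active = compounds whose dose response shows an inhibitor phenotype against the kinase Dyrk1b; inactive = compounds showing no inhibitor phenotype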
# CLK1 inh: CLK1 kinase inhibition | shares compounds with NTMT1 inhibitor | AID 504430 | Potency, µM, hits mostly inhibitors | recombinant Clk1 kinase assay, 10 uM ATP | actives 90% (n = 65);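 active = compounds that block the splicing kinase Clk1 enough to give a fitted half-inhibition concentration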
# Sfp PPTase inh: inhibitors of Bacillus subtilis Sfp PPTase, optimization followup | shares compounds with NTMT1 inhibitor | purified Sfp PPTase enzyme activity, qHTS | Potency, µM (top dose mostly 114 µM), inactives show at the highest dose activity change, negative = inhibition, actives largely listed as inhibitors | actives 78% (n = 230) | AID 540350
# HM489 growth: B. subtilis HM489 growth inhibition; AID 540353; Potency, µM (doses to about 114 µM), for the others: at the highest dose activity change, negative = inhibition, most hits filed as inhibitors; actives 50% (n = 220); shares compounds with NTMT1 inhibitor; B. subtilis HM489 (acpS-) growth, BacTiter-Glo, 5 h
# Sfp PPTase gel: inhibits B. subtilis Sfp PPTase in gel assay. shares compounds with NTMT1 inhibitor. purified Sfp PPTase, gel-based product detection. Potency, µM (doses to about 250 µM), without a hit: top-dose activity change, negative = inhibition, hits mostly inhibitors. actives 54% (n = 220)
# Sfp SAR2: inhibitors of Bacillus subtilis Sfp PPTase, SAR round 2; actives 87% (n = 230); shares compounds with NTMT1 inhibitor; purified Sfp enzyme, PPTase activity, qHTS; AID 602370; Potency, µM (top dose mostly 57.1 µM), for inactives: at the top dose activity change, negative = inhibition, most hits filed as inhibitors
# HSD17B4 inh: inhibits human HSD17B4, off-target for HPGD inhibitors; shares compounds with NTMT1 inhibitor; purified HSD17B4, estradiol/NAD+, NADH fluorescence; actives 10% (n = 230); Potency, µM (top dose mostly 57.1 µM), without a hit: at the top dose activity change, negative = inhibition, most hits filed as inhibitors
# ALDH1A1 inh: counter-screen for HPGD inhibitors: human ALDH1A1 inhibition; shares compounds with NTMT1 inhibitor; recombinant ALDH1A1, NADH fluorescence, propionaldehyde/NAD+; Potency, µM (titrated, usually from 57.1 µM), for inactives: at the top dose activity change, negative = inhibition, hits mostly inhibitors; actives 93% (n = 230)
# NNMT inh: blocks human NNMT methyltransferase; Potency, µM (titrated, usually from 57.1 µM), without a hit: at the top dose activity, negative = inhibition, actives largely listed as inhibitors; actives 10% (n = 120); shares compounds with NTMT1 inhibitor; NNMT MTase-Glo luminescence, SAH detection
# Target sequence (P40261 whole entry, looked up): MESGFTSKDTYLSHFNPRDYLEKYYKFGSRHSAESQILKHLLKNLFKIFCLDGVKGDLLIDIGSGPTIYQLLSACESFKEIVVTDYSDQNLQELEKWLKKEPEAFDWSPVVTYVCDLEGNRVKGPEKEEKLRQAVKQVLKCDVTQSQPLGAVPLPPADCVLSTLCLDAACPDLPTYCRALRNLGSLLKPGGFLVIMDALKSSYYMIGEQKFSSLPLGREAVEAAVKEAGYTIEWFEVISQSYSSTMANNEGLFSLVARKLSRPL
# An asterisk follows results filed as active; i = inactive; ? = inconclusive; / = not tested or not shown; [ ] = another dose, or the depositor's remark. Unless noted, calls come from the whole dose curve; as a rule, active = well fitted curve in the direction sought with a large enough effect; inconclusive = small, poorly fitted or top-dose-only effect, or another doubt; inactive = no such curve, though single readings can be large; an effect the other way counts as inactive or inconclusive.
SMILES,NTMT1 inhibitor,others
Cc1nc(CNc2ncnc3ccc(-c4sc(C)nc4C)cc23)cs1,?,DYRK1A inh-1=8.2µM*
c1coc(CNc2ncnc3ccc(-c4ccc5c(c4)OCO5)cc23)c1,/,CLK4 inh-1=0.037µM*;CLK4 inh-2=0.079*;DYRK1A inh-2=0.084µM*;CLK2 RBC=0.3µM*;CLK3 RBC=2.6µM*;DYRK1B inh=0.53µM*;CLK1 inh=0.19µM*
Cc1nc(CCN(C)c2ncnc3ccc(-c4ccc5c(c4)OCO5)cc23)cs1,?,CLK4 inh-1=0.082µM*
CCC1C(=O)N(C)c2cnc(Nc3ccc(C(=O)NC4CCN(C)CC4)cc3OC)nc2N1C1CCCC1 (stereo unspecified),13µM*,NNMT inh=?
Cc1ccsc1CNc1ncnc2ccc(-c3c(C)noc3C)cc12,-1%,
Cc1nc(C(C)N(C)c2ncnc3ccc(-c4ccc5c(c4)OCO5)cc23)cs1 (stereo unspecified),-9%[57.5 µM],CLK4 inh-1=29µM*
Cc1cc(C)nc(NC(=S)N2CCN(c3ccc4occc4c3)CC2)c1,?,Sfp PPTase inh=3.7µM*;HM489 growth=?;Sfp PPTase gel=4µM*;Sfp SAR2=4.6µM*;HSD17B4 inh=?;ALDH1A1 inh=17µM*
Cc1cc(C)nc(NC(=S)N2CCN(c3ccc4c(c3)OCO4)CC2)c1,28µM*,Sfp PPTase inh=9.4µM*;HM489 growth=6%;Sfp PPTase gel=0.63µM*;Sfp SAR2=14µM*;HSD17B4 inh=?;ALDH1A1 inh=4.3µM*
Cc1nc(CNc2ncnc3ccc(-c4oc(-c5ccccc5)nc4C)cc23)cs1,?,DYRK1A inh-1=?

# Compound activity as filed in PubChem.
